Caspase-1 inhib: allosteric or competitive inhibitors of human caspase-1; Caspase-1 enzyme, Ac-WEHD-AFC fluorogenic rate; Potency, µM (series often up to 57.5 µM), for inactives: top-dose activity change, negative = inhibition, hits mostly inhibitors; actives 0.03% (n = 75,000);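 also: plate controls were vehicle for no effect and no substrate for full effect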
HEK293 cAMP cs: parental HEK293 cAMP activation (counter-screen); AID 938; actives 2.5% (n = 73,000); Potency, µM (doses to about 57.1 µM), for the others: at the highest dose activation, hits mostly activators; parental HEK293 CNG cAMP sensor, membrane potential fluorescence; also: % of control where 0% means no effect; nearly all actives have a fitted effect of over 55% in size
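Parental HEK 293 cells stably expressing a modified CNG channel (no TSHR) report cAMP rise as membrane depolarization. Membrane potential dye with 100 uM RO 20-1724 was loaded for 60 min at room temperature, then compound added for 30 min; fluorescence read at 590 nm.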
GBA activity: modulators of human glucocerebrosidase | purified enzyme, resorufin glucoside fluorescence (screen aimed at inhibitors), 20 min | Potency, µM | actives 1.1% (n = 48,000) | P04062; in the data active = potency below about 15 µM; inconclusive = mostly about 16 µM to 33 µM;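 also: the screen sought inhibitors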
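Normal human glucocerebrosidase (0.2 nM final) was assayed with resorufin β-D-glucopyranoside (30 uM final) in 50mM citric acid/KH2PO4, 10mM sodium taurocholate, 0.01% tween-20, pH 5.9. Compounds were titrated; fluorescence (Ex 548, Em 600) read after 20 min at RT.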
Casp7 inh: allosteric or competitive inhibitors of human caspase-7. P55210. recombinant caspase-7, Ac-DEVD-AFC fluorescence rate. Potency, µM (series often up to 57.5 µM), for the others: at the top dose activity change, negative = inhibition, usual class: inhibitors. actives 0.02% (n = 75,000). AID 889; active = well fitted inhibition curve with a large enough effect in the main read-out, with a control signal flat, not every such curve was filed as active; inconclusive = small, poorly fitted or top-dose-only effect, or a change in a side signal; also: % of control where 0% means no effect
TSHR agonist: activates the human thyroid stimulating hormone receptor; actives 0.48% (n = 73,000); AID 926; P16473; HEK293-CNG-TSHR cells (CNG channel as cAMP sensor), membrane potential dye, cAMP; Potency, µM (top dose mostly 57.1 µM), for inactives: at the top dose activation, most hits filed as activators; active = well fitted activation curve with a large enough effect in the main read-out, with a control signal flat, not every such curve was filed as active; inconclusive = small, poorly fitted or top-dose-only effect, or a change in a side signal; inactive = no such curve, though single readings can be large or run the other way; % of control where 0% means no effect;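 also: the control signal comes from parental cells without the receptor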
Target sequence (P16473 whole entry, looked up): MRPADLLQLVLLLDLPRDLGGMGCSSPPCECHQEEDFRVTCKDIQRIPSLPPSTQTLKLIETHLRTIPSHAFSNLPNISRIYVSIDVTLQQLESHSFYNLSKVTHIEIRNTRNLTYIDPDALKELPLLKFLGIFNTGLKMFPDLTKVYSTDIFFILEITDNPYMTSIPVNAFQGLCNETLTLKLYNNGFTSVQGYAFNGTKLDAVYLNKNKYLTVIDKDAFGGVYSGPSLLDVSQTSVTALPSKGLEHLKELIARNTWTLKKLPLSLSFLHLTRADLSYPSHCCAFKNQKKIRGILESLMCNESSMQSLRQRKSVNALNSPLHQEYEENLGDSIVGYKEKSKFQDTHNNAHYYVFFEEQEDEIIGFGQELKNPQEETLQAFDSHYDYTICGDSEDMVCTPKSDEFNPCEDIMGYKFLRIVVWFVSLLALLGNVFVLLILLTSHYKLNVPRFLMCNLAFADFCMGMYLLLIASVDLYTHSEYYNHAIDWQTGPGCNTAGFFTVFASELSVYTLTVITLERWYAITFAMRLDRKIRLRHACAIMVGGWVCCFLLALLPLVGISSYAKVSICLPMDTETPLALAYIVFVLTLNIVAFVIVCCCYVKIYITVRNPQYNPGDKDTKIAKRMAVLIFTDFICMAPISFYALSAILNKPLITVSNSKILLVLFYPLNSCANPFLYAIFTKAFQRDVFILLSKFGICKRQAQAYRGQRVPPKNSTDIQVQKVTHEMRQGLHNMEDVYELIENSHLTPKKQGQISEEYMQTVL
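cAMP rise detected as CNG-channel membrane depolarization by fluorescent dye (emission 590 nm), 30 min after compound, following 60 min dye loading containing 100 uM RO 20-1724 at room temperature. Cells: TSHR/CNG HEK 293, with parental CNG HEK 293 as control.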
Bst PK mod: modulators of Bacillus stearothermophilus pyruvate kinase. purified pyruvate kinase, luminescence ATP production; ribose 5-phosphate activator present at AC10. Potency, µM. actives 1.2% (n = 51,000). AID 361; in the data active = potency below about 11 µM; inconclusive = mostly about 12 µM to 25 µM;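 the screen sought inhibitors and activators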;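 also: scaled between full activation by ribose 5 phosphate and full inhibition by luteolin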
* marks the source's active call; other numbers are inactive results; i = inactive; ? = inconclusive; . = no result given; [ ] = remark or other dose. A selection: hits, their analogues and other compounds. The true share with any hit is near 4%. Unless noted, calls follow the shape of the dose curve; as a rule, active = well fitted curve in the direction sought with a large enough effect; inconclusive = small, poorly fitted or top-dose-only effect, or another doubt; inactive = no such curve, though single readings can be large; an effect the other way counts as inactive or inconclusive. Potency is read from the fitted curve at half-maximal effect.

SMILES | Caspase-1 inhib | HEK293 cAMP cs | GBA activity | Casp7 inh | TSHR agonist | Bst PK mod
COc1ccccc1Nc1nc(N)nc(CN2CCN(c3ccccc3)CC2)n1 | -1% | 27% | 6.8* | -1% | 15% | >57
O=C(c1ccc2c(c1)OCO2)N1CCN(c2ccccc2)CC1 | -1% | 16µM* | >77 | 0% | ? | >57
CC1(c2ccncc2)Nc2ccccc2-c2nc3ccccc3n21 (stereo unspecified) | -4% | 6% | >77 | -5% | 25µM* | >57
Nc1ncnc2c1ncn2[C@@H]1O[C@@H](CO)[C@H](O)[C@@H]1O | 5% | 25µM* | . | 1% | ? | .
CC1CCc2cc(F)ccc2N1C(=O)c1ccc2c(c1)OCO2 (stereo unspecified) | -2% | 25% | >77 | 0% | 25µM* | >57
Cc1csc2nc(CSc3nc4ccccc4o3)c(Br)n12 | -6% | 25µM* | >77 | -4% | ? | ?
C[C@@H](C(=O)Nc1ccc2ccccc2c1)[C@@H]1C[C@@]1(C)[C@@H](NC(=O)c1cnccn1)c1ccccc1 | -9% | ? | . | -4% | ? | .
CSc1ncnc2nc[nH]c12 | ? | 1% | . | -17% | -1% | .
O=C(Nc1ccc2c(c1)nc1n2CCSC1)c1ccco1 | -11% | -18% | . | -28% | -16% | 4.6*
CCOc1ccc(-c2nc(-c3ccccc3C)no2)cc1 | 2% | 18% | . | 0% | 9% | 8*
CCCC(c1nnnn1C1CCCCC1)N1CCN(c2ncccn2)CC1 (stereo unspecified) | -2% | 15% | >77 | 0% | 11% | >57
O=C(O)CNC(=O)[C@H]1NC(C(F)(F)F)(C(F)(F)F)OC1(C(F)(F)F)C(F)(F)F | 1%[11.5 µM] | 0%[11.4 µM] | . | -3%[11.5 µM] | -1%[11.4 µM] | .
C=CC1=C(C)C2=NC1=CC1=NC(=CC3=NC(=CC4=NC(=C2)C(C)=C4CCC(=O)O)C(CCC(=O)O)=C3C)C(C=C)=C1C.[Zn] | -11% | -30% | . | -11% | ? | .
O=C(CCC1CCCCC1)Nc1c2c(nn1-c1ccc(F)cc1)CS(=O)(=O)C2 | -2% | 3.2µM* | >77 | 0% | ? | >57
O=C(Nc1ccccc1)c1cc([N+](=O)[O-])ccc1Cl | -2% | -31% | . | -1% | ? | .
CC#C[C@@]1(O)CC[C@@H]2[C@@H]3CCC4=CC(=O)CCC4=C3[C@@H](c3ccc(N(C)C)cc3)C[C@]21C | . | -5% | . | . | -18% | .
CCCCNC(=O)c1sc2nc(C)cc(COC)c2c1-n1cccc1 | -1% | 16µM* | >77 | 0% | ? | >57
Cc1cc(C(=O)COc2cccc(-n3cnnn3)c2)c(C)n1-c1ccccc1 | -2% | 25µM* | >77 | -3% | ? | .
O=C(NCC(=O)N(Cc1cccs1)C(C(=O)NC1CCCC1)c1ccco1)c1cccs1 (stereo unspecified) | 0% | ? | >77 | 1% | ? | >57
CCOC(=O)Cn1c(CN2CCN(c3cccc(Cl)c3)CC2)nc2c1c(=O)[nH]c(=O)n2C | . | 20µM* | . | ? | ? | .
Cc1ccc(S(=O)(=O)/C=C\C#N)cc1 | -1% | -14% | . | 3% | 11% | .
Cc1csc(SCC(=O)Nc2cccc3nsnc23)n1 | -14% | 20µM* | >77 | -14% | ? | >57
Cc1ccc2nc3sc(C(=O)N4CCOCC4)c(N)c3cc2c1 | 1% | 6% | >77 | -3% | -3% | 1.8*
c1ccc(-c2nc(N3CCCCCC3)c3ccccc3n2)nc1 | -4% | ? | >77 | -1% | ? | >57
CC(=O)c1c(C)n(C)c2ccc(OC(=O)c3ccco3)cc12 | 1% | -14% | >77 | 1% | 13% | 8.4*
SMILES | Caspase-1 inhib | HEK293 cAMP cs | GBA activity | Casp7 inh | TSHR agonist | Bst PK mod
CCOc1ccc2nc(SCC(=O)N3CCCCCC3)c(C#N)cc2c1 | -16% | 16µM* | >77 | -18% | ? | .
CCSc1nc2cc(C(=O)OC)ccc2c(=O)n1CC | -2% | ? | . | -1% | ? | >57
Cc1cc(C(=O)N[C@H](c2ccccc2)[C@@]2(C)C[C@@H]2[C@@H](C)C(=O)Nc2ccc3ccccc3c2)no1 | -3% | 1.6µM* | . | 0% | ? | .
CCc1cc2ccc(OC)cc2nc1SCC(=O)Nc1cc(C)on1 | 3% | ? | >77 | -1% | ? | >57
CCc1nc(C)cn1S(=O)(=O)c1ccc(Cl)c(Cl)c1Cl | -1% | 25µM* | . | 0% | ? | .
O=C(COc1ccc(Cl)cc1)Nc1ccccc1N1CCOCC1 | 0% | 16µM* | >77 | 1% | ? | >57
Cc1ccc(OCC(=O)Nc2cccc(-c3nnc(-c4ccccc4)o3)c2)cc1 | -4% | ? | 8.6* | -2% | ? | >57
Oc1cc(CN2COc3ccccc32)c(O)cc1CNC1CCCCC1 | -10%[11.5 µM] | -4%[11.4 µM] | . | 0%[11.5 µM] | -4%[11.4 µM] | .
Cc1cc(N)n2ncc(-c3cccc(Br)c3)c2n1 | -5% | -23%[11.4 µM] | . | -3% | -21%[11.4 µM] | .
COc1ccccc1OCc1nc(C#N)c(N2CC(C)CC(C)C2)o1 (stereo unspecified) | 1% | 13µM* | . | -1% | ? | .
CCCC/C=C/C(NC(=O)c1ccccc1)c1ccccc1 (stereo unspecified) | -2% | ? | . | -2% | ? | .
Cc1noc(C)c1CSCC(=O)N1CCN(c2ccc(F)cc2)CC1 | -3% | ? | >77 | -6% | ? | >57
CC(=O)c1c(C)n(-c2ccccc2)c2ccc(OCC(O)CN3CCOCC3)cc12 (stereo unspecified) | -1% | 13µM* | ? | 1% | ? | >57
COc1ccc(Cn2nnnc2C(c2cccs2)N2CCN(c3ccccc3)CC2)cc1 (stereo unspecified) | -3% | ? | >77 | -4% | ? | >57
COc1ccc(C(=O)N2CCC[C@@]3(CCN(Cc4ccc(C#N)cc4)C3)C2)cc1 | -6% | ? | . | -5% | ? | .
Cc1cc(-c2nc3ncccc3o2)ccc1NC(=O)CC(C)C | -1% | 19% | . | 0% | 4% | .
Cc1cccc(CNc2ncnc3ccc(-c4ccc(C(=O)N(C)C)cc4)cc23)c1 | -4% | -25% | . | -7% | 28% | .
O=C(Nc1ccccn1)C1CCN(S(=O)(=O)c2cccs2)CC1 | 2% | ? | >77 | 0% | ? | >57
CCn1c2ccccc2c2cc(NC(=O)C3CCN(S(=O)(=O)c4cccs4)CC3)ccc21 | 2% | -26% | 2.8* | -1% | -8% | >57
CCCCOC(=O)CSc1nc2c(cc1C#N)C(=O)CC(C)(C)C2 | -2% | 20µM* | >77 | -1% | ? | >57
O=C(O)Cn1c(=O)oc2cc(S(=O)(=O)N3CCOCC3)ccc21 | -2% | 4% | . | 1% | 2% | .
O=C(CSc1nc2ccccc2c(=O)n1-c1ccc(Cl)cc1)c1ccco1 | -3% | 25µM* | >77 | -2% | ? | >57
CCOC(=O)c1c(NC(=O)c2nn(CC)cc2Br)sc2c1CCCCC2 | 2% | -2% | 5.2* | -1% | 7% | >57

From PubChem BioAssay
